Measured values from paper PMC3218832.

Experiments:
Assay in all cases: protein binding microarray; high values mean tight binding
Conditions in all cases: dsDNA, one strand shown
RELARELA (p65 homodimer) = RELARELA (p65 homodimer) (Homo sapiens, UniProt Q04206 1-307)
p50p50 homodimer = p50p50 homodimer (Homo sapiens, UniProt P19838 7-356)
p52p52 homodimer = target: T1, p52p52 homodimer (Homo sapiens, UniProt Q00653 4-332)
T1 sequence: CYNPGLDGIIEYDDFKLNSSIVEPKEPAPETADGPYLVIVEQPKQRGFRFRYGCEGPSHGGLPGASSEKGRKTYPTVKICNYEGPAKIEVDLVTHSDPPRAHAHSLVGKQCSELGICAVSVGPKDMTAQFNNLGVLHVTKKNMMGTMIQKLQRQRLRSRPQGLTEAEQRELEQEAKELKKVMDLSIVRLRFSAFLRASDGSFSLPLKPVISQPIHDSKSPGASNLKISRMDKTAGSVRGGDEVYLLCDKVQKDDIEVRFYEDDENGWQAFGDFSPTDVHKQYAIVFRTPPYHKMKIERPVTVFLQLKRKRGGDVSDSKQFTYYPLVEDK

[1] = target: RELA (p65) subunit of heterodimer;p50 subunit (Homo sapiens;Homo sapiens, UniProt Q04206;P19838 1-307;7-356)
[2] = target: RELA (p65) subunit of heterodimer;p52 subunit (Homo sapiens;Homo sapiens, UniProt Q04206;Q00653 1-307;4-332)
RELB subunit;p50 subunit = RELB subunit;p50 subunit (Homo sapiens;Homo sapiens, UniProt Q01201;P19838 120-401;7-356)
RELB subunit;p52 subunit = target: T2, RELB subunit;p52 subunit (Homo sapiens;Homo sapiens, UniProt Q01201;Q00653 120-401;4-332)
T2 sequence 1: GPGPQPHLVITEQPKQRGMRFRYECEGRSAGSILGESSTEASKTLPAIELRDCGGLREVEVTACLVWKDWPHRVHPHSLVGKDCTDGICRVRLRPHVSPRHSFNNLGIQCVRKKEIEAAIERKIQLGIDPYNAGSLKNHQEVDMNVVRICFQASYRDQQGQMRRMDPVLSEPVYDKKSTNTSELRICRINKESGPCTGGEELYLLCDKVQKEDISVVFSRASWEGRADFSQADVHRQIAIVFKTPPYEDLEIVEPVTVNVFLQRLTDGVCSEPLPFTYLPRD
T2 sequence 2: T1 sequence

[3] = target: C-Rel subunit;p50 subunit (Homo sapiens;Homo sapiens, UniProt Q04864;P19838 1-285;7-356)
[4] = target: T3, C-Rel subunit;p52 subunit (Homo sapiens;Homo sapiens, UniProt Q04864;Q00653 1-285;4-332)
T3 sequence 1: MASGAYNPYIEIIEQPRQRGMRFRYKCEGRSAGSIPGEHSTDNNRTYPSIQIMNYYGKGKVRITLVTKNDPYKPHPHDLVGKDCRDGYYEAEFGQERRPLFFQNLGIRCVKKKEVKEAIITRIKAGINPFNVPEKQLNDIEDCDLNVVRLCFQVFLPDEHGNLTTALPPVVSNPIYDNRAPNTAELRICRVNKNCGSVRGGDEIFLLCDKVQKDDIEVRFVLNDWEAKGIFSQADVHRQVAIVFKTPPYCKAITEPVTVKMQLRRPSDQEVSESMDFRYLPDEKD
T3 sequence 2: T1 sequence

Chain of RELARELA (p65 homodimer) (Q04206 1-307): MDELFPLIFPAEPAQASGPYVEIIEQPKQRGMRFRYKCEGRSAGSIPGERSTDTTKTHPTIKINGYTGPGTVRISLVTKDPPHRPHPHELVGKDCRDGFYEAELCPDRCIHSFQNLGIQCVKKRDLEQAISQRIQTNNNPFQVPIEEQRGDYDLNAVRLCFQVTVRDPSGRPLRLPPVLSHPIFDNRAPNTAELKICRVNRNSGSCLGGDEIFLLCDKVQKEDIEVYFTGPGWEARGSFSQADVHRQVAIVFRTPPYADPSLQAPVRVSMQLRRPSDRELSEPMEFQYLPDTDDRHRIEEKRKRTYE
Chain of RELA (p65) subunit of heterodimer;p50 subunit (Q04206 1-307, chain 1 of 2): as the sequence (Q04206 1-307) above
Chain of RELA (p65) subunit of heterodimer;p50 subunit (P19838 7-356, chain 2 of 2): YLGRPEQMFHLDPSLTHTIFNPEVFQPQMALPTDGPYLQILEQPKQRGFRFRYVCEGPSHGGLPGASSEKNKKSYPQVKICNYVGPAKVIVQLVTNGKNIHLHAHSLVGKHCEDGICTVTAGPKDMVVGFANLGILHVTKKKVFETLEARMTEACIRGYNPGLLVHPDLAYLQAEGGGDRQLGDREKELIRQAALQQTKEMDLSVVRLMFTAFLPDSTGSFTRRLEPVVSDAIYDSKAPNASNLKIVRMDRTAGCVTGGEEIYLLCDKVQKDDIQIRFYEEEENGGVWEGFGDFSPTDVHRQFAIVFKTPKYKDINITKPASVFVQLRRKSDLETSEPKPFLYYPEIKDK
Chain of p50p50 homodimer (P19838 7-356): as the sequence (P19838 7-356, chain 2 of 2) above

| Sequence | binding signal (RELARELA (p65 homodimer)) [z-score] | binding signal (p50p50 homodimer) [z-score] | binding signal (p52p52 homodimer) [z-score] | binding signal [1] [z-score] | binding signal [2] [z-score] | binding signal (RELB subunit;p50 subunit) [z-score] | binding signal (RELB subunit;p52 subunit) [z-score] | binding signal [3] [z-score] | binding signal [4] [z-score] |
| --- | --- | --- | --- | --- | --- | --- | --- | --- | --- |
| GAAATTGCCCT | 0.612 | -0.312 | -0.333 | 0.0283 | -0.203 | -0.547 | -0.476 | 0.175 | -0.0915 |
| AAAAACCTCCC | 0.0581 | 0.2 | -0.135 | 0.166 | -0.13 | 0.0831 | 0.117 | 0.28 | 0.0846 |
| AAAGTGATCCT | -0.833 | -1.79 | -0.692 | -1.3 | -1.06 | -1.27 | -0.978 | -1.55 | -0.986 |
| GGGATCGTCCT | 0.173 | -0.724 | 0.0256 | -0.544 | -0.296 | -0.598 | -0.614 | -0.493 | -0.166 |
| AGGGTTGCCCT | -0.236 | -1.22 | -0.523 | -0.681 | -0.727 | -0.807 | -0.774 | -0.341 | -0.29 |
| CAAATGCCCCT | 0.347 | 1.15 | 1.14 | 1.2 | 1.19 | 1.21 | 1.47 | 0.882 | 1.38 |
| AAAGTGCCCCC | 0.331 | 1.09 | 0.518 | 0.793 | 0.904 | 0.839 | 1.17 | 0.964 | 0.619 |
| GAGGAATCCCT | 0.176 | 0.599 | 0.671 | 0.612 | 0.532 | 0.403 | 0.517 | 0.573 | 0.416 |
| GAGTGTGCCCT | -0.0374 | -1.69 | -0.704 | -0.552 | -0.825 | -0.946 | -0.867 | -0.869 | -0.582 |
| GGGGTCATCCT | -0.528 | -0.376 | -0.115 | -0.626 | -0.394 | -0.425 | -0.362 | -0.494 | -0.0992 |
| GGAGATTCCCC | 2.94 | 1.13 | 2.51 | 2.35 | 2.22 | 2.06 | 2.22 | 1.88 | 2.2 |
| AGGGTGCCCCT | -0.552 | 0.473 | 0.342 | 0.511 | 0.658 | 0.571 | 1.16 | 0.426 | 0.644 |
| AGAATAATCCT | -0.568 | -1.24 | -0.591 | -0.939 | -0.846 | -0.98 | -0.603 | -0.925 | -0.909 |
| AGAGGAGCCCC | -0.573 | 0.291 | 0.0479 | -0.113 | -0.0242 | 0.0681 | 0.0342 | -0.0137 | -0.225 |
| CAATTCCCCCC | 1.09 | 1.66 | 1.93 | 2.3 | 1.94 | 2.19 | 2.34 | 1.94 | 1.85 |
